Sampled rows, rich in hits. Any-hit rate of the full collection: about 2.6%.
H9c2 protect – myocardial damage modulation in H9c2 cells. protection from H2O2 cell death, % at 20 µM. 360,000 tested, 0.63% active. H9c2 cardiomyocytes, H2O2 injury protection, ATPLite, 2 h;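 active = compounds giving at least 50% protection of heart cells from peroxide-induced death in the single-dose screen, raw or plate-pattern-corrected value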;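 note: 0% = DMSO wells with peroxide and 100% = DMSO wells without peroxide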
NR2F2 inh – blocks human COUP-TFII nuclear receptor; AID 686940; 370,000 tested, 0.7% active; HEK293T NGFI-A luciferase reporter, luminescence; inhibition, % at 8.6 µM;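 active = inhibition above a per-plate cutoff, mean inhibition of test wells between control levels plus 3 SD, cut at about 38% in these data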;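 note: cells cotransfected with COUP-TFII expression vector driving the NGFI-A reporter; 0% = median of COUP-TF2 test wells and 100% = reporter-only cells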
Target sequence (P24468 whole entry, looked up): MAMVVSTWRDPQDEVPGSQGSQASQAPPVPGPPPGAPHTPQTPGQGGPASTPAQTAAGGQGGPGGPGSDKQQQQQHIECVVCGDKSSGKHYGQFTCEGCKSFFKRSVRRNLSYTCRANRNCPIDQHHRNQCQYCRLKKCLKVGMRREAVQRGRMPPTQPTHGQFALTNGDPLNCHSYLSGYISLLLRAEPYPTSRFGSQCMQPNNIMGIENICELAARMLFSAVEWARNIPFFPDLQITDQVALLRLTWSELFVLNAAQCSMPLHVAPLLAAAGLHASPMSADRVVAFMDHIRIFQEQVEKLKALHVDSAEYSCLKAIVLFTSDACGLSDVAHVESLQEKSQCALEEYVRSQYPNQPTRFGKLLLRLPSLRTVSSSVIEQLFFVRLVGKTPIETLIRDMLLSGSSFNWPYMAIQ
Jurkat NFkB inh – inhibitors of the PMA/ionomycin-induced NF-kB reporter in Jurkat cells | PMA/ionomycin-induced NF-kB luciferase reporter, luminescence | 330,000 tested, 0.53% active | inhibition, % at 4 µM | AID 435003; in the data active = inhibition above about 50%
697 NFkB inh – inhibitors of the PMA/ionomycin-induced NF-kB reporter in 697 B cells. 697 B-cell NF-kB luciferase reporter, 16 h. 330,000 tested, 0.33% active. inhibition, % at 4 µM; in the data active = inhibition above about 35%
Gli-Sufu antag – blocks Gli-Sufu signaling in a luciferase reporter; AID 588413; inhibition, % at 5 µM; Sufu-KO-LIGHT fibroblasts, Gli luciferase reporter luminescence; 340,000 tested, 0.74% active;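 active = inhibition above about 55%, limit read from the data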;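 note: 0% = DMSO-treated cells and 100% = wells with medium but no cells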
TAG inh – reduces triacylglycerol accumulation in H9c2 cells. Nile Red lipid (TAG) fluorescence; cells loaded with 200 µM oleic acid. inhibition, % at 12.5 µM. 230,000 tested, 0.66% active;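 active = pattern-corrected inhibition of lipid staining of at least 50% with the nuclear-stain viability signal not falling by more than 50%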;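 note: 0% = DMSO wells and 100% = triacsin C control wells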
Jurkat NFkB conf – lowers PMA/ionomycin-induced NF-kB signal in Jurkat cells; Jurkat NF-kB luciferase, 16 h; inhibition, % at 4 µM; 2,700 tested, 27% active; shares compounds with Jurkat NFkB inh;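 active = inhibition reaching about 45% at 4 µM in either replicate, limit read from the data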;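 note: plate controls were PMA/ionomycin stimulated DMSO wells for no effect and unstimulated DMSO wells for full effect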
697 NFkB conf – inhibitors of the PMA/ionomycin-induced NF-kB reporter in 697 B cells, retest | shares compounds with 697 NFkB inh | 697 B-cell NF-kB luciferase, 16 h | inhibition, % at 4 µM | 2,000 tested, 35% active; in the data active = inhibition mostly above about 28%, no sharp cut-off; inactive = mostly below about 22%
Gli antag conf – Gli-SUFU antagonism confirmation, single concentration | shares compounds with Gli-Sufu antag | Sufu-KO-LIGHT cells, Gli luciferase reporter, luminescence | AID 602428 | 2,500 tested, 40% active | inhibition, % at 5 µM;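 active = mean inhibition at 5 µM reaching about 45%, limit read from the data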;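 note: plate controls were DMSO-treated cells for no effect and wells lacking cells for full effect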
Gli cytotox – cytotoxic in Gli-SUFU antagonist counter-screen; shares compounds with Gli-Sufu antag; Sufu-KO-LIGHT cells cytotoxicity, ATP luminescence; cytotoxicity, % at 5 µM; 2,500 tested, 32% active; AID 651994;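 active = mean cytotoxicity at 5 µM above about 25%, limit read from the data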;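 note: cells exposed to compound overnight for roughly 16 to 18 hours; plate controls were DMSO wells with cells for no effect and medium without cells for full effect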
Wnt3a counter – counter-screen for Gli-SUFU antagonists: Wnt3a reporter inhibition; inhibition, % at 6.25 µM; Wnt-LIGHT cells, Wnt3a-driven luciferase reporter, luminescence; 2,500 tested, 20% active; AID 651995; shares compounds with Gli-Sufu antag;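 active = mean inhibition above about 25%, limit read from the data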
TAG conf – triacylglycerol accumulation inhibition, confirmation; shares compounds with TAG inh; H9c2 lipid accumulation, Nile Red fluorescence; cells loaded with 200 µM oleic acid; inhibition, % at 12.5 µM; 990 tested, 71% active;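 active = mean inhibition across replicates of 40% or more; inactive = mean inhibition below 40%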;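 note: plate controls were DMSO only wells for no effect and Triacsin C treated wells for full effect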
The depositor's hits bear a star; / = not tested or not shown.

SMILES	H9c2 protect	NR2F2 inh	Jurkat NFkB inh	697 NFkB inh	Gli-Sufu antag	TAG inh	Jurkat NFkB conf	Gli antag conf	Gli cytotox	Wnt3a counter	others
COC(=O)c1ccc(Oc2cc(C)nc(SC)n2)cc1	0.9	4.1	55.5*	-48.0	0.0	50.6*	42.3	/	/	/	TAG conf=41.2*
COC(=O)c1ccccc1NC(=O)Cn1c(-c2nonc2N)nc2ccccc21	-6.8	/	83.0*	23.8	57.9*	/	50.6*	62.7*	62.5*	-3.5
CCCC(=O)N1CCC(NS(=O)(=O)c2ccc3c(c2)CCN3C(C)=O)CC1	/	12.2	/	/	/	/	/	/	/	/
COc1ccc(C(C(=O)NC2CCCCC2)N(C(=O)CCl)c2ccc(C)cc2)cc1 (stereo not drawn)	-8.5	-9.4	94.5*	95.1*	86.2*	/	39.2	32.9	29.5*	15.0	697 NFkB conf=-9.8
COc1cc(-c2c(-c3cc(OC)c(OC)c(OC)c3)noc2C)ccc1F	/	-97.2	71.0*	-280.1	50.9	/	47.0*	66.8*	65.4*	-0.4	697 NFkB conf=-162.2
C/C(=N\Nc1ccc(C(=O)O)cc1)c1ccc(Cl)s1	1.4	-52.0	-100.0	-299.0	-71.7	/	/	/	/	/	697 NFkB conf=-267.6
C/C(=N\NC(=O)C1COc2ccccc2O1)c1ccccn1 (stereo not drawn)	43.6	21.9	72.9*	-3.3	89.0*	/	12.2	73.0*	44.3*	52.8*
C=CCn1c(SCc2c(C)noc2C)nc2ccccc2c1=O	-5.3	-58.1	77.8*	15.6	54.6	/	51.7*	54.1*	57.9*	-15.9
Nc1nc(Cl)nc2c1ncn2[C@H]1C[C@H](O)[C@@H](CO)O1	-2.9	-54.5	64.5*	57.1*	83.5*	21.5	41.0	67.8*	25.1*	50.1*	697 NFkB conf=68.2*
CC(=O)NC(c1ccc2ccccc2c1)c1ccc2cccnc2c1O (stereo not drawn)	34.6	-18.7	56.8*	-12.1	91.6*	/	82.2*	82.9*	40.0*	77.8*
CCCCCc1cccc2[nH]cc(-c3ccccc3)c12	/	12.1	/	/	/	/	/	/	/	/
Cc1cccc(-c2cc3nc4c(c(NCc5ccco5)n3n2)CCCC4)c1	-22.0	-33.5	-154.2	-263.9	-57.9	/	-99.3	/	/	/	697 NFkB conf=-294.8
COC(=O)c1cc(-c2c(-c3cc(OC)c(OC)c(OC)c3)noc2C)cc([N+](=O)[O-])c1	8.0	-5.8	-8.5	-7.3	6.3	18.3	/	/	/	/
COc1cc(/C=N\NC(=O)C2COc3ccccc3O2)cc(OC)c1O (stereo not drawn)	-0.8	4.9	3.8	11.8	-1.8	11.7	/	/	/	/
CC(C)n1c(CN(C)Cc2ccccc2)nc2c1c(=O)n(C)c(=O)n2C	/	29.8	57.3*	-0.2	69.7*	/	53.1*	78.3*	24.9	47.8*
O=C(Nc1ccc2c(c1)CCC2)c1ccccc1F	-20.4	-45.7	-176.6	-250.6	/	/	-145.1	/	/	/	697 NFkB conf=-224.4
CC(C)(C)c1ccc(/C=C/C(=O)NC2=NCCS2)cc1	-20.7	-3.5	-161.1	-204.2	-16.0	18.9	-79.8	/	/	/
COc1ccc(/C=C2\Sc3ccc(C(=O)NC4CC4)cc3N(C)C2=O)cc1OC	3.1	-9.5	-5.5	-10.3	-7.0	/	/	/	/	/
O=C(N/N=C/c1ccccc1Cl)c1[nH]c2ccc(Br)cc2c1-c1ccccc1	-6.6	3.9	63.7*	-231.3	67.8*	5.3	54.2*	58.0*	61.5*	-17.2
CCCCc1nnc(NC(=O)CSCc2cc(=O)n3cc(C)sc3n2)s1	-0.8	-1.6	0.8	2.7	51.4	/	/	14.4	10.5	-12.2
CCCCC(=O)NC(c1ccc(N(C)C)cc1)c1ccc2cccnc2c1O (stereo not drawn)	30.6	-30.7	53.6*	-22.7	87.6*	55.4	76.9*	85.9*	36.8*	93.3*
COc1ccc(C)cc1NS(=O)(=O)c1ccc(-c2cnc(C3CC3)o2)cc1	-9.6	-9.8	65.6*	-272.4	65.5*	/	68.3*	62.1*	65.8*	14.8	697 NFkB conf=-213.2
CCOc1ccccc1CNS(=O)(=O)c1ccc(-c2cnc(C3CC3)o2)cc1	-21.6	-1.2	57.5*	-58.5	54.6	/	55.0*	55.4*	58.6*	-57.8
Cc1cc(C)cc(N(CC(=O)NC2CCC(C)CC2)S(=O)(=O)c2cccs2)c1 (stereo not drawn)	/	-12.6	/	/	/	/	/	/	/	/
CCN(CC)S(=O)(=O)c1ccc(N/N=C/c2ccc(O)cc2O)nc1	78.4*	-39.9	50.6*	-66.4	57.7*	/	13.8	69.6*	26.4*	78.7*
SMILES	H9c2 protect	NR2F2 inh	Jurkat NFkB inh	697 NFkB inh	Gli-Sufu antag	TAG inh	Jurkat NFkB conf	Gli antag conf	Gli cytotox	Wnt3a counter	others
Nc1c(C(=O)Nc2cccc(F)c2)nnn1-c1ccc2c(c1)OCCO2	-7.2	-54.6	-155.4	-362.4	-102.8	/	-144.5	/	/	/	697 NFkB conf=-486.6
C#CCN1C(C(=O)OC)CN(CCCCCC)CCS1(=O)=O (stereo not drawn)	/	9.4	/	/	/	/	/	/	/	/
O=C(Nc1nc2ccc(C(=O)N3CCCCC3)cc2s1)C1CCCCC1	-4.9	-17.4	60.2*	-71.7	-27.8	63.7*	18.5	/	/	/	TAG conf=68.2*
O=C(Nc1nc2ccccc2[nH]1)c1ccc(Cl)cc1	-19.2	-3.2	-139.7	-319.6	-72.6	/	/	/	/	/	697 NFkB conf=-341.6
COc1ccc(-c2cccc3[nH]c4c(c23)CCN2C(=O)[C@H]3[C@H](C)ON(C)[C@H]3C[C@@H]42)cc1	/	3.2	/	/	/	/	/	/	/	/
COc1ccc(-n2c(SCC(=O)c3ccc4ccccc4c3)nnc2-c2ccccc2)cc1	/	-14.4	/	/	/	/	/	/	/	/
CC(C)(C)OC(=O)NCc1ccc(NC(=O)c2nc[nH]c2C(=O)Nc2cc(Br)ccc2F)cc1	4.2	-14.5	/	/	/	/	/	/	/	/
CCCC(=O)NC(c1ccc(C)cc1)c1ccc2cccnc2c1O (stereo not drawn)	35.3	/	52.0*	-10.4	89.2*	60.7*	85.8*	85.1*	49.6*	86.9*
CCOC(=O)[C@@]12CCCC=C1N(CCc1ccc(Cl)cc1)C(=O)[C@H]2CC(=O)NCC12CC3CC(CC(C3)C1)C2	/	-0.8	/	/	/	/	/	/	/	/

Screens deposited in PubChem BioAssay by several laboratories.
